FMDV antiviral: foot and mouth disease virus antiviral activity. FMDV antiviral cell-based qHTS. Potency, µM (doses to about 57.9 µM), for the others: at the top dose activity change, negative = inhibition, hits mostly inhibitors. 410,000 tested, 1.2% active; calls by dose curve; tested in HEK293T cells; note: read-out not given here; potency is the fitted concentration of half-maximal effect; % is set by controls: 0 for no effect and ±100 for the full control effect; nearly all actives have a fitted effect of over 45% in size
Shiga inhibitor: blocks Shiga toxin action in Vero cells; Vero cells, Shiga toxin protein synthesis inhibition reporter; inhibition, % at 38.7 µM; 290,000 tested, 9.2% active; in the data active = inhibition mostly above about 28%, no sharp cut-off; inactive = mostly below about 43%; note: 0% is about no effect
Sm TGR block: blocks Schistosoma mansoni thioredoxin glutathione reductase; Q962Y6; purified TGR, DTNB reduction, TNB absorbance 405 nm; Potency, µM (highest dose often 114 µM), inactives show top-dose activity change, negative = inhibition, actives largely listed as inhibitors; 360,000 tested, 3% active; AID 485364; active = well fitted inhibition curve with a large enough effect; inconclusive = small, poorly fitted or top-dose-only effect; inactive = no such curve, though single readings can be large or run the other way; note: potency is the fitted concentration of half-maximal effect; % is set by controls: 0 for no effect and ±100 for the full control effect; nearly all actives have a fitted effect of over 60% in size
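Kinetic colorimetric format: TGR-catalysed, NADPH-driven DTNB reduction monitored via TNB absorbance. Enzyme dispensed at 20 nM; compound exposure 15 min at room temperature before reaction start.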
Cycloheximide cs: counter-screen for Shiga toxin inhibitors: cycloheximide protein synthesis inhibition; 300,000 tested, 12% active; cell reporter, cycloheximide protein synthesis inhibition counterscreen; max response, %; in the data active = max response mostly above about 13%, no sharp cut-off; inactive = mostly below about 14%; note: read at 38.3 µM for the half of the compounds with a filed dose; 0% is about no effect
* hit, by the source's call; ? = inconclusive; nt = no result given. Most compounds without a hit are left out; they make up all but 12% or so of the library.

SMILES | FMDV antiviral | Shiga inhibitor | Sm TGR block | Cycloheximide cs
O=C(O)c1ccc(N/N=C/C=C/c2ccccc2[N+](=O)[O-])cc1 | 54% | 52* | 7% | 45*
CCCCOC(=O)Oc1ccc2c(=O)c(Oc3cc(C)cc(C)c3)coc2c1 | -11% | -10 | ? | -1
S=C(NCCNC(=S)Nc1ccccc1Cl)Nc1ccccc1Cl | 24% | 20 | 0% | 0
Cc1c2c(c(O)c3c(O)cccc13)C(=O)O[C@H]2C1C(N(C)C)C(O)=C(C(N)=O)C(=O)[C@H]1O (stereo partly drawn) | nt | 11 | nt | -9
CCOc1ccc(S(=O)(=O)N(CC(=O)Nc2ccc3c(c2)OCO3)c2ccccc2)cc1 | -1% | nt | 1% | nt
Cc1cccc(-n2nnnc2SCn2nnc3ccccc3c2=O)c1 | 13% | 53 | 0% | 23*
CNC(=S)Nc1ccc(C(N)=O)cc1 | -1% | 16 | 40µM* | 3
Cc1ccc(Cn2c(=O)n(CCc3ccccc3)c(=O)c3c(C)c(C)sc32)cc1 | -6% | nt | 5% | nt
Cc1cc2ccccc2n1CCNC(=O)c1ccccc1 | ? | 24 | -21% | 15*
Brc1ccc(/C=N/Nc2nc3ccccc3o2)cc1 | 54% | 57* | -4% | 41*
O=[N+]([O-])c1ccc(Sc2cccc3cccnc23)cc1 | nt | 65* | -8% | 26*
O=S(=O)(NCCc1ccccc1)c1ccccc1Br | nt | -5 | nt | 1
COC(=O)/C=C1/N/C(=N\c2nc(C)cc(C)n2)N(c2cccc(C)c2)C1=O | 28µM* | -12 | 3% | 5
CC(C)[C@@]1(NC(=O)[C@@H]2C=C3c4cccc5[nH]cc(c45)C[C@H]3N(C)C2)O[C@@]2(O)[C@@H]3CCCN3C(=O)[C@H](Cc3ccccc3)N2C1=O | nt | -13 | 8.9µM* | -2
Cc1cccc(C(=O)NN/C=C/C(=O)c2ccccc2)c1 | 2% | 56* | -39% | 31*
Cc1ccc(Nc2ccccc2)cc1 | 1% | 13 | -4% | 19*
O=C(NP(=O)(N1CCOCC1)N1CCOCC1)C1=C(N2CCOCC2)/C(=C\c2ccccc2)CC1 | 13% | -3 | 3.2µM* | -3
COC(=O)c1cc2oc(C)cc2n1Cc1cccc(Cl)c1 | -1% | nt | -21% | nt
Cc1cc(Cl)ccc1OCC(=O)N(Cc1ccc(N(C)C)cc1)CC1CCCO1 (stereo not drawn) | ? | nt | -6% | nt
Cc1cn2c(=O)cc(COC(=O)c3cccc(NC(=O)COc4ccccc4Cl)c3)nc2s1 | 8.9µM* | nt | 6% | nt
Cc1cc(C)cc(Oc2coc3cc(O)ccc3c2=O)c1 | 2% | nt | 0% | 5
Cc1ccc(CNC(=O)c2cc(-c3ccc(Cl)cc3)on2)cc1 | -15% | nt | 1% | nt
O=C(N/N=C/c1cn(-c2cccs2)nc1-c1ccccc1)c1ccccc1Br | 17% | 55 | -3% | 25*
Nc1ccc(C(=O)Nc2ccco2)cc1 | 37% | 33* | 3% | 23
CCCCN(C(=O)Cn1nnc2ccccc21)C(C(=O)NCc1ccco1)c1ccncc1 (stereo not drawn) | 17% | -13 | 56µM* | 7
SMILES | FMDV antiviral | Shiga inhibitor | Sm TGR block | Cycloheximide cs
COc1cc2nc(N3CCCC(O)C3)c(CNCc3ccccc3F)cc2c(OC)c1OC (stereo not drawn) | -9% | nt | nt | nt
O=C(Nc1nnc(CSCc2ccc(F)cc2)s1)c1cccc([N+](=O)[O-])c1 | 40µM* | -12 | 1% | 0
CCC(NC(=O)CCl)c1ccc(C)cc1 (stereo not drawn) | ? | 25 | ? | 6
O=C1CC(N2CCC(Cc3ccccc3)CC2)C(=O)N1CCc1ccccc1 (stereo not drawn) | nt | -9 | 11µM* | 4
Cc1c(CNC2CCCCC2)c(C(=O)O)c(C)n1Cc1ccccc1F | -10% | nt | -4% | nt
CCOC(=O)CC1C(=O)NC2CCCCC2N1C(=O)Nc1ccc(Cl)cc1 (stereo not drawn) | -2% | 20 | -5% | 28*
C/C=C\C=C\C(=O)N1CC2(CC(c3cccc(NC(=O)COc4ccc(Cl)cc4)c3)=NO2)C[C@H]1C(N)=O (stereo partly drawn) | -2% | 2 | 7.1µM* | -6
CC(=O)Nc1ccccc1-c1nc(CNC(=O)c2ccc(-n3cccn3)cc2)c(C)o1 | 9% | nt | nt | nt
N/C(=N\OC(=O)c1ccccc1[N+](=O)[O-])c1ccccn1 | -58% | 26 | 1% | 12
Cc1ccc(S(=O)(=O)NC(Cc2ccccc2)C(=O)O)cc1 (stereo not drawn) | -2% | 12 | -2% | -5
Cc1ccc2cc3cc(C(=O)N4CCN(c5ccccc5)CC4)oc3nc2c1 | -3% | nt | 5% | nt
COc1c(O)cc2c(-c3ccccc3)cc(=O)oc2c1OC | 4% | nt | nt | nt
CCOc1cc(/C=C2\C(=O)ON=C2c2ccccc2)ccc1OC | 35µM* | 19 | -3% | -5
